Assay outcomes: PubChem, National Center for Advancing Translational Sciences (NCATS)
PKM2 act – qHTS Assay for Activators of Human Muscle isoform 2 Pyruvate Kinase; purified PKM2, Kinase-Glo ATP luminescence, activation; response scale: 0% is enzyme alone, no compound; Potency, µM (highest dose often 57.5 µM), hits mostly activators; 260,000 compounds, 0.34% hits; AID 1631, 2009; note: nearly all actives have a fitted effect of over 55% in size
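Purified hPK-M2 (>95% pure) converted ADP (0.1 mM final) to ATP with 0.5 mM PEP in 50 mM imidazole pH7.2, KCl, MgCl2, Tween 20, BSA; 1 h at room temperature. ATP detected by Kinase-Glo luminescence.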
CtBP-E1A inh – qHTS Assay for Inhibitors of the CtBP/E1A Interaction; CtBP / adenovirus E1A interaction (AlphaScreen); AlphaScreen GST-E1A/His-CtBP binding, 1536-well; stronger effect = lower value; activity change, % (concentration not given with the values); 340,000 compounds, 0.49% hits; AID 651724, 2012; in the data active = activity change below about -65%; inconclusive = mostly about -30% to -63%
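AlphaScreen with 125 nM GST-E1A and 125 nM His-CtBP (5X stocks) in Tris pH 8.0, 300 mM NaCl, BSA, Tween 20, TCEP. Compounds preincubated 2 h at 37 deg C, then glutathione donor/nickel acceptor beads added for 1 h at 37 deg C in dark.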
Six1-Eya2 inh – qHTS Assay for Inhibitors of the Six1/Eya2 Interaction. 360,000 compounds, 0.56% hits. AID 651725, 2012. Homeobox protein SIX1 (Homo sapiens) + Protein phosphatase EYA2 (Homo sapiens), …. AlphaScreen GST-Six1/His-Eya2 binding, biochemical; stronger effect = lower value. activity change, % (concentration not given with the values); in the data active = activity change below about -65%; inconclusive = mostly about -30% to -63%
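GST-Six1 + His-Eya2 (5X stock: 250/500 nM); Tris pH 8.0, 300 mM NaCl, 0.05% BSA, 0.02% Tween 20; GSH donor/Ni acceptor beads; 1 h 37 °C dark; AlphaScreen readout.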
VP16 counter – VP16 counterscreen qHTS for inhibitors of ROR gamma transcriptional activity; Drosophila S2 Gal4-VP16 UAS-luciferase, luminescence, 20 h; Potency, µM (titrated, usually from 53.6 µM), usual class: inhibitors; 310,000 compounds, 3.5% hits; AID 2546, 2010;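 note: Gal4-VP16 expression switched on by copper sulfate through the metallothionein promoter; nearly all actives have a fitted effect of over 50% in size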
RORg inh – qHTS for inhibitors of ROR gamma transcriptional activity. Nuclear receptor ROR-gamma (Mus musculus), P51450. Drosophila S2 Gal4-RORgamma UAS-luciferase reporter, 20 h. Potency, µM (doses to about 53.6 µM), most hits filed as inhibitors. 310,000 compounds, 5.4% hits. AID 2551, 2010; note: nearly all actives have a fitted effect of over 60% in size
Target sequence (P51450 whole entry, looked up, the tested form may be a part): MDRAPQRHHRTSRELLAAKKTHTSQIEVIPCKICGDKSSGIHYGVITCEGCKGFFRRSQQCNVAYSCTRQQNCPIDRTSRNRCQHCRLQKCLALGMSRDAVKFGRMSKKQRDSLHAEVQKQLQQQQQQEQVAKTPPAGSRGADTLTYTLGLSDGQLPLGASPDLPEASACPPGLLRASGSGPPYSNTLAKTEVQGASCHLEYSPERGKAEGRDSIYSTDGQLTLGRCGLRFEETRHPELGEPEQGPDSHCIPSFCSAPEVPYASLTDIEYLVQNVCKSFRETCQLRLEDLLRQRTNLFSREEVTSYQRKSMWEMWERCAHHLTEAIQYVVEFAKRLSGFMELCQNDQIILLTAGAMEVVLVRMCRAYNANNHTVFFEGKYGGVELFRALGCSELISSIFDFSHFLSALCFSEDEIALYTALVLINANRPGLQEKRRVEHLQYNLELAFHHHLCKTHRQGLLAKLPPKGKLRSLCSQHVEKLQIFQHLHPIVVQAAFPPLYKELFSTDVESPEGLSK
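A Gal4/UAS one-hybrid system in insect cells: metallothionein-promoter Gal4–ROR gamma fusion plus Photinus luciferase reporter. Copper sulfate 700 uM final, 20 hr ambient incubation, luminescent detection after 10 min with reagent.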
Hits are given with their value; . = inactive; ? = inconclusive; / = not tested or not shown; [ ] = dose if it differs, or a comment. This is a sample that favours compounds with a hit; in the whole collection about 5.6% have one here. Unless noted, calls come from the whole dose curve; as a rule, active = well fitted curve in the direction sought with a large enough effect; inconclusive = small, poorly fitted or top-dose-only effect, or another doubt; inactive = no such curve, though single readings can be large; an effect the other way counts as inactive or inconclusive.

SMILES	PKM2 act	CtBP-E1A inh	Six1-Eya2 inh	VP16 counter	RORg inh
CCCCN1CNC(=S)N(c2cc(C)ccc2C)C1	.	.	.	10µM	14µM
CCOc1ccccc1NC(=O)CN(c1ccc(OC)cc1)S(=O)(=O)c1c(C)[nH]c(=O)[nH]c1=O	/	-84	-84	.	.
Cc1ccc(-n2c(CC#N)n[nH]c2=S)c(C)c1	.	.	.	.	.
CCN(c1ccccc1)S(=O)(=O)c1ccc(C(=O)Oc2ccc(C(C)=O)cc2)cc1	.	.	.	10µM	?
Cc1cc(C)c(S(C)(=O)=O)c(NN)n1	.	.	.	.	2µM
Cc1cccc2cc(C#N)c(NCc3ccccc3)nc12	/	/	.	7.1µM	5.6µM
Cc1ccccc1NC(=O)C(C)n1c2ccccc2c2nc(=O)cc(C)n21 (stereo not drawn)	.	/	.	.	.
Fc1cc(F)cc(NC(=S)NN2CCOCC2)c1	.	.	.	.[10 µM]	10µM
Cc1cc(N)ncc1[N+](=O)[O-]	/	.	.	/	/
O=C(Cc1cccc(NC(=O)C2CCCN(C(=O)C3CCCCC3)C2)c1)Nc1cccc(C(=O)N2CCCCC2)c1 (stereo not drawn)	/	.	.	/	/
CCOC(=O)[C@]12CCC=C1N(Cc1ccccc1)C(=O)[C@H](CC(=O)NCCC(C)C)C2	/	.	.	/	/
COc1ccc(C(=O)/C(Br)=C/C(=O)O)cc1	/	/	/	.	?
CN(C(=O)C1CCCN(c2ncnc3c2nc2n3CCCCC2)C1)c1cccc(Cl)c1 (stereo not drawn)	/	.	.	.	.
O=C1C=CC(=O)C2=C1C1c3ccccc3C2c2ccccc21	.	/	/	?	10µM
Fc1ccc(COc2ccccc2-c2ccnc3ncnn23)cc1	.	.	.	.	.
CCCCNC(=O)CNC(=S)N(Cc1ccccc1F)C1CCCCC1	.	.	.	.	12.6µM
CN(C)c1ccc(C=c2c3ccccc3n3c2c2ccccc2[n+]3C)cc1	/	.	.	/	/
Cc1cccc(OCc2nnc(SCC(=O)NC3CCCCC3)n2C)c1	.	.	.	.	.
CC(=O)N1CN(CCCn2ccnc2)Cc2c1sc1c2CCCC1	.	.	.	.	.
Cc1ccc(NC(=S)N/N=C/c2ccc(Cl)c([N+](=O)[O-])c2)cc1	.	.	.	?	18µM
Cc1cc(C)n(CCC(=O)N2CCc3ccccc32)n1	/	/	.	.	.
CC1=NN(C(=O)c2ccccc2F)C(O)(c2ccc(Cl)cc2)C1 (stereo not drawn)	.	.	.	6.3µM	5.6µM
O=C(COC(=O)C1CCC1)NCc1ccc(Cl)cc1Cl	/	.	.	/	/
Cc1ccc(N2C(=O)CC(Sc3nccc(C)n3)C2=O)cc1 (stereo not drawn)	.	.	.	?	18µM
CC(C)N(Cc1ccccc1)CC(O)COc1ccc(S(=O)(=O)N2CCOCC2)cc1Cl (stereo not drawn)	.	.	.	.	.
SMILES	PKM2 act	CtBP-E1A inh	Six1-Eya2 inh	VP16 counter	RORg inh
Cc1cc(N/N=C/c2ccc(Cl)cc2)nc(NCc2ccccc2)n1	.	.	.	?	?
O=C(COC(=O)COc1ccc2ccccc2c1)NCC(F)(F)F	.	.	.	.	.
O=C(NC(=S)Nc1ccc(CN2CCCCC2)cc1)c1ccco1	.	.	.	.[10 µM]	.
CCc1nc(SCC(=O)Nc2ccccc2Cl)n[nH]1	.	.	.	.	.
CCCC[C@@H](CNC)NC[C@H](Cc1ccc(O)cc1)NCCc1ccc(OCC)cc1	.	.	.	.	.
C=CCNC(=S)N/N=C(\C)c1cc(OC)c(OC)c(OC)c1	.	.	.	4.47µM	2µM
FC(F)(F)c1cccc(Nc2cc(-c3ccccc3)nc3ncnn23)c1	.	/	.	.	2µM
CCCn1c(NCc2cccc(OC)c2O)nc2ccccc21	25µM	.	.	.	?
Cc1ccc(NC(=S)N2CCN(S(=O)(=O)c3ccccc3)CC2)cc1	.	.	.	.	?
CC(=O)c1cccc(NC(=S)NC2CCCCCCC2)c1	.	.	.	13µM	3.2µM
COCCn1c(SCC(=O)Nc2cccc(S(N)(=O)=O)c2)nc2cc(Cl)ccc2c1=O	.	.	.	.	.
CCN(CC)CCOC(=O)c1ccc(NC(=O)CCCN2C(=O)S/C(=C/c3ccc(OC)cc3)C2=S)cc1	.	.	.	1.6µM	1µM
COc1ccc(/C(=C\C(=O)O)c2nccc3cc(OC)c(OC)cc23)cc1OC	/	/	/	.	.
CC1CCN(Cc2c(C(=O)N/N=C/c3cc(Cl)ccc3O)nnn2-c2nonc2N)CC1	.	.	.	4.47µM	3.55µM
C=CCn1c(=O)c2c(nc3n2CC(C)CN3CCc2ccccc2)n(C)c1=O (stereo not drawn)	.[0.46 µM]	/	.	.	.
CCOC(=O)Cc1csc(NC(=O)Nc2cccc(OC)c2)n1	.	.	.	.	.
Cc1ccc(/C=N/Nc2ccc(C(=O)O)cc2)o1	.	/	.	0.398µM	0.316µM
O=C(NCC1CC1)[C@H]1C[C@@H]1[C@H](NP(=O)(c1ccccc1)c1ccccc1)c1ccccc1	.	/	/	.	.
CN(C)c1ccc(/C=C2\Oc3ccc(C#Cc4cccc(N)c4)cc3C2=O)cc1	/	.	.	/	/
C=CCNC(=S)N/N=C/c1ccc(C(C)(C)C)cc1	.	.	.	0.56µM	0.28µM
c1ccc(CN2CCN(c3nc(-c4ccccn4)nc4ccccc34)CC2)cc1	.	.	.	2.82µM	1.41µM
CCCNC(=O)C1(C)CCCN(Cc2c3ccccc3nn2C)C1 (stereo not drawn)	/	.	.	/	/
O=c1[nH]c2ccccc2n1CCCOc1ccccc1	.	.	.	.	.
COC(=O)c1[nH]c2c(c1C)C(=O)CC(c1ccccc1)C2 (stereo not drawn)	.	.	.	.	.
O=C(O)C1CC[C@@](C(=O)O)(c2ccccc2)c2ccccc21 (stereo partly drawn)	/	/	/	.	.
SMILES	PKM2 act	CtBP-E1A inh	Six1-Eya2 inh	VP16 counter	RORg inh
C=C1C(=O)[C@]23[C@H](O)[C@H]1CC[C@H]2[C@@]12COC3(O)[C@H](O)[C@@H]1C(C)(C)CC[C@@H]2O	/	/	/	3.55µM	3.16µM
Cc1cc(C2=NNC(=NC3CC3)SC2)c(C)n1-c1ccccc1F	.	.	.	0.71µM	1.1µM
COc1ccc(CN(CC(=O)NCc2ccco2)C(=O)CNS(=O)(=O)c2ccc(C)cc2)cc1	/	.	.	.	.
Cc1ccc(Nc2nc(Nc3ccc(C)cc3)nc(SC3=NCCS3)n2)cc1	.	.	.	5.6µM	2.5µM
CCCn1c(NCc2cccc(OC)c2OC)nc2ccccc21	.	.	.	.	.
Cc1nnc(NC(=O)CSc2cn(Cc3ccccc3)c3ccccc23)s1	.	.	.	.	11.2µM
